# Assay outcomes (PubChem BioAssay)
# Only a selection was taken, and hits are over-represented in it overall.
# Giardia FBPA inh = inhibitors of Giardia lamblia fructose-1,6-bisphosphate aldolase; purified Giardia FBPA; A8B2U2; Potency, µM (highest dose often 59.6 µM), usual class: inhibitors; 290,000 compounds, 0.71% hits; note: nearly all actives have a fitted effect of over 55% in size
#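 40 nM FBPA preincubated 10 min at RT with compound (up to 57.5 uM final), then substrate plus GAPDH/TPI/NAD/arsenate coupling and diaphorase/resazurin added. Fluorescence read after 20 min at RT, 525/598 nm.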
# Tb PYK inh = inhibitors of Trypanosoma brucei pyruvate kinase; Q57TT1; 410,000 compounds, 0.12% hits; Potency, µM (titrated, usually from 76.8 µM), actives largely listed as inhibitors; TbPYK enzyme, Kinase-Glo Plus ATP luminescence, 45 min; note: nearly all actives have a fitted effect of over 50% in size
#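 TbPYK + substrate in 50 mM TEA pH 7.2, 100 mM KCl, 10 mM MgCl2, 0.05% BSA, 0.01% Tween-20; cpd pinned; ADP 130 uM final; 45 min RT; Kinase-Glo Plus 10 min; luminescence endpoint.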
# RE007 growth inh = less growth of the S. pombe RE007 Vpr strain | 360,000 compounds, 0.21% hits | Potency, µM (top dose mostly 92.2 µM), hits mostly inhibitors | S. pombe RE007 Vpr strain, BacTiter-Glo ATP luminescence, 24 h; active = well fitted falling curve with a large enough effect; inconclusive = small, poorly fitted or top-dose-only effect; inactive = no such curve, though single readings can be large or run the other way; note: nearly all actives have a fitted effect of over 50% in size
#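 Fission yeast RE007 carrying one integrated HIV-1 vpr copy, seeded at OD 0.01 in PMG+AL medium with 23 nL pinned compound. Grown 24 h at 30 degrees; viability read by BacTiter-Glo luminescence after 5 min.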
# LmPK inhibitor = blocks Leishmania mexicana pyruvate kinase activity; purified LmPK, Kinase-Glo ATP luminescence, 1 h; Potency, µM (top dose mostly 57.5 µM), usual class: inhibitors; 290,000 compounds, 0.37% hits; AID 1721
# Target sequence (Q27686 whole entry, looked up): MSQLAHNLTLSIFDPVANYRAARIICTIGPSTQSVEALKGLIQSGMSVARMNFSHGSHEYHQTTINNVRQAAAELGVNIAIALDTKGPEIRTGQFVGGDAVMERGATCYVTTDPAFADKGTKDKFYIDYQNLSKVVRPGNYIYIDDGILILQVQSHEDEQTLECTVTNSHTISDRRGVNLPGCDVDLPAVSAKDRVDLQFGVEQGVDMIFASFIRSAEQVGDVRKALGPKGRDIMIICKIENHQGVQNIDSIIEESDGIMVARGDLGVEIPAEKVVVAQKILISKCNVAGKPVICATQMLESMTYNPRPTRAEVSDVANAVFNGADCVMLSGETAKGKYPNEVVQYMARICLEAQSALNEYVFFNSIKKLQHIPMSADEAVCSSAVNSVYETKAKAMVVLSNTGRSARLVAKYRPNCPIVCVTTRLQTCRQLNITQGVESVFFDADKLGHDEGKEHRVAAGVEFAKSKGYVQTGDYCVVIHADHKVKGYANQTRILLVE
#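 Pyruvate kinase activity monitored as ATP production (luciferase luminescence). Conditions: 0.1 nM enzyme, 0.5 mM PEP, 0.1 mM ADP, 1 h, RT; normalized against uninhibited and no-enzyme wells.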
# Shiga inhibitor = Shiga toxin inhibition. inhibition, % at 38.7 µM. 290,000 compounds, 9.2% hits. Vero cells, Shiga toxin protein synthesis inhibition reporter; in the data active = inhibition mostly above about 28%, no sharp cut-off; inactive = mostly below about 43%
# CHX counter = counter-screen hit for Shiga toxin inhibitors, cycloheximide. cell reporter, cycloheximide protein synthesis inhibition counterscreen. max response, %. 300,000 compounds, 12% hits. AID 2314; in the data active = max response mostly above about 13%, no sharp cut-off; inactive = mostly below about 14%; note: read at 38.3 µM for the half of the compounds with a filed dose
# A number is an active result; - = inactive; ? = inconclusive; . = no result given; + = active, no number; [ ] = another dose, or the depositor's remark. Unless noted, calls come from the whole dose curve; as a rule, active = well fitted curve in the direction sought with a large enough effect; inconclusive = small, poorly fitted or top-dose-only effect, or another doubt; inactive = no such curve, though single readings can be large; an effect the other way counts as inactive or inconclusive.
SMILES,Giardia FBPA inh,Tb PYK inh,RE007 growth inh,LmPK inhibitor,Shiga inhibitor,CHX counter
CC(=Nc1ccccc1)c1sc2ccccc2c1O,-,-,?,-,139.5,50.0
Cc1nn(Cc2c(F)c(F)c(F)c(F)c2F)c(C)c1NC(=O)c1cccc(COc2ccc(Cl)cc2)c1,-,-,-,-,136,83
COc1cc(/C=C/c2ccc3cccc(O)c3n2)ccc1O,-,-,.,-,68,55
COc1ccc(OC)c(-c2csc(NC(=O)Cc3ccccc3OC)n2)c1,-,-,-,-,-,-
COc1ccc2[nH]c(=O)c3c(c2c1)OC(C)(C)C=C3,-,-,-,-,-,-
O=C(O)Cn1cc(C(=O)c2ccco2)c2ccccc21,-,-,-,-,-,-
CN(C)c1ccc(-c2nc3ccccn3c2/N=C/c2ccc(Br)cc2)cc1,-,-,?,-,-,46.3
CC(=O)Oc1ccc(C(=O)[C@H]2[C@H]3C(=O)N(c4ccc(C)cc4)C(=O)[C@H]3[C@@H]3C=CC=NN32)cc1,?,-,-,-,46.3,23.5
O=C(Nc1cccc(Cl)c1)Nc1nccs1,-,.,-[3.69 µM],-,98,69
COc1ccc(S(=O)(=O)N(C)C2(C)CCS(=O)(=O)C2)cc1OC (centres undefined),.,-,-,.,.,.
COc1ccc2[nH]c3c(NCc4ccco4)ncnc3c2c1,-,-,-,-,97,36
COc1ccc(-c2nc3sc(CCNC(=O)C(=O)Nc4ccc(C)c(F)c4)c(C)n3n2)cc1,.,-,.,.,.,.
Cc1ccnc(NC(=O)c2cccc(NC(=O)c3ccccc3C)c2)c1,-,-,-,-,-,-
CC(=O)Nc1ccc(NC(=O)c2ccc3c(c2)CCN3S(C)(=O)=O)cc1,-,-,-,-,-,-
CC1(C)CNc2cc([N+](=O)[O-])ccc2S1,-,-,-,-,58,39
Cc1ccc(N2C(=O)/C(=C/c3ccco3)SC2=S)cc1,-,-,-,-,-,15.7
CCN(CC)C(=O)CCc1nnc(Cc2cccc(C(F)(F)F)c2)o1,-,-,-,-,-,-
Cc1ccc2nc(SCC(=O)Nc3ccc4c(c3)OCCO4)[nH]c2c1,-,-,-,-,-,26.4
Cc1cccc(NC(=S)NC(=O)CCc2ccccc2)c1C,-,-,-,-,-,18.2
CCC(=O)N1CCCc2cc(S(=O)(=O)N3CCC(C(=O)NC4CCC(C)CC4)CC3)ccc21 (centres undefined),.,-,.,.,.,.
COC(=O)[C@@H](NC(=O)Nc1ccc(C(C)=O)cc1)C(C)C,-,-,-,-,-,-
CN(C)c1ccc(C(=C2C=CC(=[N+](C)C)C=C2)c2ccc(N(C)C)cc2)cc1,15.8µM,?,.,.,.,.
Cc1cc(Cl)ccc1OCc1cn2cccnc2n1,-,-,-,-,84,51
Cc1ccc(NC(=O)c2cc(S(=O)(=O)N(C)C)ccc2N2CCCC2)cc1F,-,-,-,-,-,-
COc1cc(C2C(C(C)=O)=C(O)C(=O)N2Cc2ccccc2)ccc1O (centres undefined),-,-,-,-,-,-
SMILES,Giardia FBPA inh,Tb PYK inh,RE007 growth inh,LmPK inhibitor,Shiga inhibitor,CHX counter
COc1ccc(C(=O)Nc2ccc(CN3CCOCC3)cc2)cc1Br,-,-,-,-,-,-
Cc1csc(NC(=O)Cc2c(F)cccc2Cl)n1,-,-,-,-,.,34.9
COc1ccc(CCN2CC(C(=O)N(C)Cc3ccccc3OC)CCC2=O)cc1 (centres undefined),?,-,-,-,-,-
S=C(NCc1ccccc1)NCc1ccccc1,-,-,-,-,-,-
O=C1O/C(=C/c2ccccc2)c2ccccc21,-,-,-,-,+,65
CCc1ccccc1Nc1nn2c(=O)c3ccc(C(=O)NC4CCCCC4)cc3nc2s1,.,-,.,.,.,.
O=C(NNC(=O)c1cc2ccccc2cc1O)NC1CCCCC1,-,-,-,-,-,-
O=C(NCc1ccc(F)cc1)C1CCCN(S(=O)(=O)c2ccc(Br)s2)C1 (centres undefined),-,-,-,-,54.6,-
COCCCN1C(=O)c2ccc(C(=O)NCCc3ccccc3)cc2C1=O,-,-,-,-,95,45
